# What was measured:
# Conditions in all cases: concentration: 1 μM, replicates: in singlicate; n = 1
# EPHA4 = system: EPHA4
# EPHA5 = system: EPHA5
# EPHA6 = system: EPHA6
# EPHA7 = system: EPHA7
# EPHA8 = system: EPHA8
# EPHB1 = system: EPHB1
# EPHB2 = system: EPHB2
# EPHB3 = system: EPHB3
# EPHB4 = system: EPHB4
# EPHB6 = system: EPHB6
# ERBB2 = system: ERBB2
# ERBB3 = system: ERBB3
# ERBB4 = system: ERBB4
# ERK1 = system: T1, ERK1
# T1 construct: gene MAPK3
# ERK2 = system: T2, ERK2
# T2 construct: gene MAPK1
# ERK3 = system: T3, ERK3
# T3 construct: gene MAPK6
# ERK4 = system: T4, ERK4
# T4 construct: gene MAPK4
# ERK5 = system: T5, ERK5
# T5 construct: gene MAPK7
# ERK8 = system: T6, ERK8
# T6 construct: gene MAPK15
# ERN1 = system: ERN1
# 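Note: KINOMEscan kinase panel screen.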
SMILES,%Inh (EPHA4) [%],%Inh (EPHA5) [%],%Inh (EPHA6) [%],%Inh (EPHA7) [%],%Inh (EPHA8) [%],%Inh (EPHB1) [%],%Inh (EPHB2) [%],%Inh (EPHB3) [%],%Inh (EPHB4) [%],%Inh (EPHB6) [%],%Inh (ERBB2) [%],%Inh (ERBB3) [%],%Inh (ERBB4) [%],%Inh (ERK1) [%],%Inh (ERK2) [%],%Inh (ERK3) [%],%Inh (ERK4) [%],%Inh (ERK5) [%],%Inh (ERK8) [%],%Inh (ERN1) [%]
Cn1ccc2ncnc(Oc3ccc(Nc4nc5ccccc5[nH]4)cc3)c21,12,0,4,0,0,0,0,0,1,0,3,0,0,0,2,0,0,0,0,0
O=S(=O)(c1ccc(-c2ccnc3[nH]ccc23)cc1)N1CCCC1 [GSK846226],0,0,0,3,4,3,0,14,4,9,0,0,0,0,0,11,30,0,0,35
Cc1nnc(-c2ccc3occ(-c4ccc(S(C)=O)cc4)c3c2)[nH]1 (stereo not shown),24,10,34,7,6,0,16,17,16,13,16,6,5,0,8,13,0,0,0,35
CC(C)(C)c1ccc(C(=O)Nc2cn3cc(Cl)ccc3n2)cc1,0,0,0,0,0,0,0,0,0,8,14,0,0,0,0,0,0,0,0,0
Nc1ncnc2[nH]c(-c3ccccc3)nc12 [AH5015],23,0,8,29,25,0,8,16,19,25,14,0,0,4,0,0,0,0,31,12
C[C@@H]1CCCCN1c1cc(-c2ccc3c(N)n[nH]c3c2)nc(N)n1 [GSK2258759],2,0,1,0,3,12,0,7,15,14,18,0,12,8,0,5,0,0,0,0
Cc1ccc(C(=O)Nc2ccc(Nc3ccnc4cc(-c5ccccn5)ccc34)cc2O)cc1.Cl [GW440146],0,0,0,4,10,5,14,0,0,48,38,0,31,5,0,0,10,0,0,0
CN(C)CCN(C)C(=O)c1cc(-c2ccncc2)c(-c2ccc(Cl)c(O)c2)o1.Cl.Cl [SB-710397],6,0,8,13,16,8,12,11,5,5,53,26,33,2,0,0,0,0,0,0
CCn1c(-c2ccccn2)nc2cnccc21 [SB-736398],23,0,7,0,5,0,0,12,35,0,26,14,0,11,0,14,6,5,37,0
COc1ccc(Nc2nccc(NCCNC(=O)Nc3ccccc3F)n2)cc1 [GSK1379901],14,0,6,7,25,0,0,27,32,4,0,0,45,0,0,9,32,0,0,0
Cc1c(Cn2ccn3c(=O)cc(N4CCOCC4)nc23)cccc1C(F)(F)F [GSK2289044],6,0,0,0,0,21,0,5,9,0,0,0,0,0,0,0,0,0,0,3
